# Assay results: the supplement of paper PMC9135407
# Values joined by “and” are separate entries in the source; they are usually repeats but may differ in a detail not shown here. Identical values can stand only once. Counter-ions that a name gives are not always drawn. The whole screen tested about 5,800 compounds, of which about 620 (11%) showed activity. This is one part of a sample in which actives are shown more often than they occur. Values without a mark were called inactive.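 Rule for the calls: active = score above a cut-off or among the top three wells of a plate; in these data no inactive exceeds 0.85.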
# Tested on: primary human hepatic stellate cells (donor 1)
# Assay: scaled lipid accumulation score (0 = DMSO-like, 1 = nortriptyline-like); higher = stronger HSC inactivation (lipid re-accumulation), active = hit call of the paper
# Details: 48 h
# [1] = library stock concentration: 10 mM
# [2] = library stock concentration: 1 mM
# [3] = library stock concentration: 80 uM
# [4] = library stock concentration: 400 uM
# [5] = library stock concentration: 2 mM
# [6] = library stock concentration: 3.33 mM
smiles,measurement,setting,value
NC(C(=O)O)c1ccc(C(=O)O)c(C(=O)O)c1 (racemic),scaled lipid accumulation score,[1],≤ -0.006
C[C@@H]1CN(c2c(F)c(F)c3c(=O)c(C(=O)O)cn(C4CC4)c3c2F)C[C@H](C)N1,scaled lipid accumulation score,[1],≤ 0
N=C(NO)NCC[C@H](N)C(=O)O,scaled lipid accumulation score,[2],≤ 0
CC(=O)Oc1cccc(O)c1 [Resorcinol monoacetate],scaled lipid accumulation score,[1],0.063
same,scaled lipid accumulation score,library stock concentration: 13.1 mM,≤ 0
"CCCCCCCC/C=C\C/C=C\C/C=C\CCCC(=O)NCCO [5(Z),8(Z),11(Z)-Eicosatrienoic Acid Ethanolamide]",scaled lipid accumulation score,[2],0.015
CCCCCCCC/C=C\C/C=C\C/C=C\CCCC(=O)NCCO [Mead ethanolamide],scaled lipid accumulation score,[2],0.017
CCCCCCCCCCCCCCCC(=O)O[C@H](CC(=O)O)C[N+](C)(C)C,scaled lipid accumulation score,[1],0.027
CCCOc1ccc(C=C2SC(=O)NC2=O)cc1,scaled lipid accumulation score,[3],≤ -0.001
same,scaled lipid accumulation score,[4],≤ -0.001
same,scaled lipid accumulation score,[5],≤ -0.001
same,scaled lipid accumulation score,[1],≤ -0.001
OCC(O)CCO/N=C1\C(c2c(O)[nH]c3ccccc23)=Nc2ccccc21 (centres undefined) [Indirubin Derivative E804],scaled lipid accumulation score,[6],≤ 0
c1ccc(N2CCN(CCCOc3ccc4c(c3)OCO4)CC2)cc1 [BP 554 maleate],scaled lipid accumulation score,[1],≤ 0
Fc1ccc([C@@H]2CCNC[C@H]2COc2ccc3c(c2)OCO3)cc1 [Paroxetine],scaled lipid accumulation score,[1],0.634
Fc1ccc([C@@H]2CCNC[C@H]2COc2ccc3c(c2)OCO3)cc1 [Paroxetine hydrochloride hemihydrate (MW = 374.83)],scaled lipid accumulation score,[1],0.836
Cl.Fc1ccc([C@@H]2CCNC[C@H]2COc2ccc3c(c2)OCO3)cc1 [Paroxetine HCl],scaled lipid accumulation score,[6],0.491 (active)
Fc1ccc([C@@H]2CCNC[C@H]2COc2ccc3c(c2)OCO3)cc1 [Paroxetine hydrochloride],scaled lipid accumulation score,[1],0.808
Cl.Fc1ccc([C@@H]2CCNC[C@H]2COc2ccc3c(c2)OCO3)cc1 [Paroxetine Hydrochloride],scaled lipid accumulation score,,1.22 (active)
Fc1ccc([C@@H]2CCNC[C@H]2COc2ccc3c(c2)OCO3)cc1 [Paroxetine HCl] [listing 1 of 2 here],scaled lipid accumulation score,library stock concentration: 6.1 mM,1.01 (active)
Fc1ccc([C@@H]2CCNC[C@H]2COc2ccc3c(c2)OCO3)cc1 [Paroxetine HCl] [listing 2 of 2 here],scaled lipid accumulation score,[1],0.355
COc1cc(F)c(C(C)C)cc1-c1ccc(C(F)(F)F)cc1CN1C(=O)O[C@H](c2cc(C(F)(F)F)cc(C(F)(F)F)c2)[C@@H]1C [Anacetrapib (MK-0859)],scaled lipid accumulation score,[6],≤ 0
same,scaled lipid accumulation score,[1],≤ 0
C=C1C[C@@H](O)[C@H](/C=C/[C@@H](O)CCCCC)[C@H]1C/C=C\CCCC(=O)O [9-deoxy-9-methylene Prostaglandin E2],scaled lipid accumulation score,[2],0.01
Cc1cc(C)cc(NC(=O)Cc2ccc(OC(C)(C)C(=O)O)cc2)c1 [Efaproxiral Sodium],scaled lipid accumulation score,[6],≤ 0
same,scaled lipid accumulation score,[1],≤ -0.001
O=C1Cc2c([nH]c3ccc([N+](=O)[O-])cc23)-c2ccccc2N1 [Alsterpaullone],scaled lipid accumulation score,[6],≤ 0
COc1ccc(/C=C/C(=O)Nc2c(O)cccc2C(=O)O)cc1OC,scaled lipid accumulation score,[2],≤ 0
O=C(c1ccccc1)c1ccc2n1CCC2C(=O)O (centres undefined),scaled lipid accumulation score,[1],≤ 0
O=C(c1ccccc1)c1ccc2n1CCC2C(=O)O (centres undefined) [Ketorolac],scaled lipid accumulation score,[6],≤ 0
same,scaled lipid accumulation score,[1],≤ 0
O=C(c1ccccc1)c1ccc2n1CCC2C(=O)O (centres undefined) [Ketorolac tris salt],scaled lipid accumulation score,[1],≤ -0.055
O=C(c1ccccc1)c1ccc2n1CCC2C(=O)O (centres undefined) [Ketorolac tromethamine],scaled lipid accumulation score,,≤ 0
same,scaled lipid accumulation score,library stock concentration: 5.3 mM,≤ 0
same,scaled lipid accumulation score,[1],0.024
O=C(c1ccccc1)c1ccc2n1CCC2C(=O)O (centres undefined) [Ketorolac (tromethamine salt)],scaled lipid accumulation score,[2],≤ 0
O=C(c1cccnc1)N1CCOCC1,scaled lipid accumulation score,[1],0.163
COC(=O)[C@]12CCC(C)(C)C[C@H]1[C@H]1C(=O)C=C3[C@@]4(C)C=C(C#N)C(=O)C(C)(C)[C@@H]4CC[C@@]3(C)[C@]1(C)CC2 [Bardoxolone Methyl],scaled lipid accumulation score,[6],0.195
same,scaled lipid accumulation score,[1],0.183
CC(C)OC(=O)CCC/C=C\C[C@@H]1[C@@H](/C=C/[C@@H](O)COc2cccc(C(F)(F)F)c2)[C@H](O)C[C@@H]1O,scaled lipid accumulation score,[1],≤ 0
O=C(/C=C\n1cnc(-c2cc(C(F)(F)F)cc(C(F)(F)F)c2)n1)NNc1cnccn1,scaled lipid accumulation score,[6],≤ -0.009
same,scaled lipid accumulation score,[1],0.384
CC1(C)S[C@@H]2[C@H](NC(=O)[C@H](NC(=O)N3CCN(S(C)(=O)=O)C3=O)c3ccccc3)C(=O)N2[C@H]1C(=O)O [Mezlocillin Sodium],scaled lipid accumulation score,[6],≤ 0
same,scaled lipid accumulation score,[1],0.043
O=C(NCCN1CCC(n2c(=O)[nH]c3cc(Cl)ccc32)CC1)c1ccc(F)cc1 [Halopemide],scaled lipid accumulation score,[2],≤ 0
C[C@@H](CN1CCC(n2c(=O)[nH]c3cc(Cl)ccc32)CC1)NC(=O)c1ccc2ccccc2c1.Cl,scaled lipid accumulation score,[1],1.12 (active)
C[C@@H](CN1CCC(n2c(=O)[nH]c3cc(Cl)ccc32)CC1)NC(=O)c1ccc2ccccc2c1,scaled lipid accumulation score,[2],0.02
"Brc1ccc(C2CN3CCSC3=N2)cc1 (single isomer, unassigned; (-)) [(-)-p-Bromotetramisole Oxalate]",scaled lipid accumulation score,[6],≤ -0.009
same,scaled lipid accumulation score,[1],0.192
C=CCNC(=O)c1cc([N+](=O)[O-])cc2c(=O)[nH]c(Nc3ccc(Cl)c(Cl)c3)nc12,scaled lipid accumulation score,[1],0.02
Cc1nc(-c2ccccc2)c(-c2ccncc2)o1,scaled lipid accumulation score,[6],≤ 0
CO[C@@H](C(=O)N1Cc2[nH]nc(NC(=O)c3ccc(N4CCN(C)CC4)cc3)c2C1)c1ccccc1 [listing 1 of 2 here],scaled lipid accumulation score,[4],≤ -0.005
same,scaled lipid accumulation score,[5],≤ -0.005
same,scaled lipid accumulation score,[6],0.533
same,scaled lipid accumulation score,[1],0.779
CCc1cccc(CC)c1NC(=O)N1Cc2[nH]nc(NC(=O)c3ccc(N4CCN(C)CC4)cc3)c2C1,scaled lipid accumulation score,[6],0.21
same,scaled lipid accumulation score,[1],0.34
CO[C@@H](C(=O)N1Cc2[nH]nc(NC(=O)c3ccc(N4CCN(C)CC4)cc3)c2C1)c1ccccc1 [listing 2 of 2 here],scaled lipid accumulation score,[1],0.915 (active)
O=C1c2c(O)cc(O)cc2O[C@H](c2ccc(O)c(O)c2)[C@H]1O,scaled lipid accumulation score,[1],≤ 0
OCc1ccccc1O [Salicyl alcohol],scaled lipid accumulation score,[1],≤ 0
same,scaled lipid accumulation score,library stock concentration: 16.1 mM,≤ 0
COc1ccc(S(=O)(=O)N(CCO)c2ccccc2CN(C)CC=Cc2ccc(Cl)cc2)cc1.O=P(=O)OO.[H] [KN-93 Phosphate],scaled lipid accumulation score,[1],1.07 (active)
COc1ccc(S(=O)(=O)N(CCO)c2ccccc2CN(C)C/C=C/c2ccc(Cl)cc2)cc1 [KN-93 Phosphate],scaled lipid accumulation score,[6],0.441
COc1ccc(S(=O)(=O)N(C(C)=O)c2ccccc2/C=C/c2cc[n+]([O-])cc2)cc1,scaled lipid accumulation score,[3],≤ -0.016
same,scaled lipid accumulation score,[4],≤ -0.016
same,scaled lipid accumulation score,[5],≤ -0.016
same,scaled lipid accumulation score,[6],≤ 0
same,scaled lipid accumulation score,[1],≤ 0 and 0.15
CCCCCCCC/C=C\CCCCCCCC(=O)N[C@@H](CO)C(=O)O [N-Oleoyl-L-Serine],scaled lipid accumulation score,[2],≤ 0
CCCC1([C@H](O)C/C=C/[C@H]2[C@H](O)CC(=O)[C@@H]2CCCCCCC(=O)OC)CCC1 [Butaprost],scaled lipid accumulation score,[2],≤ 0
CC/C=C\C/C=C\C/C=C\C/C=C\C/C=C\CCCCCC(=O)O [Docosapentaenoic Acid],scaled lipid accumulation score,[2],≤ 0
CC/C=C\C/C=C\C/C=C\C/C=C\C/C=C\CCCCCC(=O)O [Docosapentaenoic acid],scaled lipid accumulation score,[2],≤ -0.021
"COc1cc2nccc(Oc3ccc(NC(=O)Nc4cc(C)on4)c(Cl)c3)c2cc1OC [AV951 (KRN951, Tivozanib) (2 mM)]",scaled lipid accumulation score,[5],≤ -0.005
"COc1cc2nccc(Oc3ccc(NC(=O)Nc4cc(C)on4)c(Cl)c3)c2cc1OC [AV951 (KRN951, Tivozanib) (0.4 mM)]",scaled lipid accumulation score,[4],≤ -0.005
COc1cc(Oc2ccnc3cc(OC)c(OC)cc23)ccc1NC(=O)NC(C)c1nccs1 (centres undefined),scaled lipid accumulation score,[3],≤ -0.016
same,scaled lipid accumulation score,[4],≤ -0.016 and ≤ -0.005
same,scaled lipid accumulation score,[5],≤ -0.016 and ≤ -0.005
same,scaled lipid accumulation score,[1],0.713 and 0.552
COc1cc2nccc(Oc3ccc(NC(=O)NC4CC4)c(Cl)c3)c2cc1C(N)=O [Lenvatinib (E7080)],scaled lipid accumulation score,[6],0.055
same,scaled lipid accumulation score,[1],≤ 0
COc1cc2nccc(Oc3ccc(NC(=O)Nc4ccc(F)cc4F)c(F)c3)c2cc1OC [listing 1 of 3 here],scaled lipid accumulation score,[1],1.05 (active)
COc1cc2nccc(Oc3ccc(NC(=O)Nc4cc(C)on4)c(Cl)c3)c2cc1OC [Tivozanib (AV-951)],scaled lipid accumulation score,[6],0.068
same,scaled lipid accumulation score,[1],0.098
COc1cc2nccc(Oc3ccc(NC(=O)Nc4cc(C)on4)c(Cl)c3)c2cc1OC,scaled lipid accumulation score,[3],0.016
same,scaled lipid accumulation score,[4],≤ 0
same,scaled lipid accumulation score,[5],0.009
same,scaled lipid accumulation score,[1],0.246
COc1cc2nccc(Oc3ccc(NC(=O)Nc4ccc(F)cc4F)c(F)c3)c2cc1OC [listing 2 of 3 here],scaled lipid accumulation score,[1],1.22 (active)
"COc1cc2nccc(Oc3ccc(NC(=O)Nc4cc(C)on4)c(Cl)c3)c2cc1OC [AV951 (KRN951, Tivozanib) (10 mM)]",scaled lipid accumulation score,[1],0.775
COc1cc2nccc(Oc3ccc(NC(=O)Nc4cc(C)on4)c(Cl)c3)c2cc1OC [VEGFR Tyrosine Kinase Inhibitor IV],scaled lipid accumulation score,[6],≤ 0
COc1cc2nccc(Oc3ccc(NC(=O)NC4CC4)c(Cl)c3)c2cc1C(N)=O,scaled lipid accumulation score,[4],0.067
same,scaled lipid accumulation score,[5],≤ -0.005
same,scaled lipid accumulation score,[1],≤ -0.005
COc1cc2nccc(Oc3ccc(NC(=O)Nc4ccc(F)cc4F)c(F)c3)c2cc1OC [listing 3 of 3 here],scaled lipid accumulation score,[6],0.473
